The text below walks through data of ChEMBL document CHEMBL4513216, “Probing the Open Global Health Chemical Diversity Library for Multistage-Active Starting Points for Next-Generation Antimalarials” (ACS Infect Dis, 2020).

SMILES strings stand for the structures. Hit rate of the full screen: of about 69,000 compounds, about 8,600 (12%) showed an effect of 50% or more. For the sample, strong results were picked, then their nearest neighbours and some compounds at random.

The test system of this experiment is Plasmodium berghei. Nature of the experiment: Screen against P. berghei liver stage (PbLuc), transformed with Luciferase, at 10uM. The experiment is classed as functional, HepG2. The note with it: tested at 10 uM.
In the case of `Clc1cccc(C[C@@H]2NCCC[C@@H]2Nc2ccccc2)c1`, the INHIBITION came to 86.1%.

Take `CC(C)(C)c1nc(CNC2CCCN(c3cccnn3)C2)no1` (stereo not drawn): the INHIBITION came out at 79.2%.

With `COCCN1CCC2(CCC(=O)N2Cc2csc(C)n2)CC1`, the INHIBITION was -45.8%.

Regarding `CN(CC(=O)NC(C)(C)C)Cc1cccc2c1OCCO2`, the INHIBITION came to 65%.

For `CCn1ccc(C(=O)N2CCOC(c3nc(-c4cccs4)no3)C2)n1` (stereo not drawn), the INHIBITION was 42.6%.

For `CCN(Cc1cccc(C)c1)Cn1nc(C)c2c(C)onc2c1=O`, the INHIBITION came to 49.8%.

Turning to `Cc1ccoc1C(=O)N1CC[C@H]2C[C@H](c3nnc(C4CC4)o3)O[C@@H]2C1`, the INHIBITION was 54.8%.

Take `CC(OCC1CC1)C(=O)N1CCCN(Cc2nccn2C(C)C)CC1` (stereo not drawn): the INHIBITION was 46.2%.

For `Cc1nccn1CCN1C(=O)CC2(CCCC2)CC1=O`, the INHIBITION was found to be 56%.

For `CCn1ccnc1CN1CCCN(C(=O)c2ccnn2C)CC1`, the INHIBITION is 16.45%.

For `CC(C)=CCN1C[C@@H]2CC[C@H]1CN(C(=O)Cn1c(C)cc(C)nc1=O)C2`, the INHIBITION is given as -35%.

As to `CNC(=O)C1(CCCc2ccccn2)CCN1Cc1coc(C)n1` (stereo not drawn), the INHIBITION came out at 9.05%.

For the compound `Cn1nccc1CNC(=O)Cn1nc(C(F)(F)F)cc1C1CC1`, the INHIBITION was 1.11%.

For the compound `O=C(Cc1ccccc1F)N1CCC[C@@H]1Cn1c(=O)oc2ccccc21`, the INHIBITION was -12%.

Regarding `CCC(C(=O)NCc1ccn(-c2ccc(F)cc2)n1)N1CCCC1=O` (stereo not drawn), the INHIBITION is reported as 2.82%.

On to `Cc1cc(C)n(Cc2cc(C(=O)N3CCCC3c3ccccn3)n[nH]2)n1` (stereo not drawn), for which the INHIBITION is on record as 39.7%.

Consider `Cc1ccccc1N1CCCN(C(=O)CCc2ccncc2)CC1`, for which the INHIBITION was 26.9%.

`CCOC1COC2(CCN(c3ncc(C)cn3)CC2)C1` (stereo not drawn): the INHIBITION came out at 10.6%.

Take `O=C(NCc1ccc(Cl)s1)c1ccc(N2CCOC2=O)cc1`: the INHIBITION is 72.2%.

For the compound `Cc1cnc2c(C(=O)N(C)Cc3cc(C4CC4)[nH]n3)cnn2c1`, the INHIBITION is listed as 21.8%.

Take `N[C@H]1CN(S(=O)(=O)c2ccccc2)C[C@@H]1C1CC1`: the INHIBITION worked out at 58.3%.

`CCc1c(C)nc2ccccc2c1N1CCC(NC(C)=O)CC1`: the INHIBITION is given as 37.2%.

Regarding `O=S(=O)(c1cc(F)ccc1F)n1cc(Cl)cn1`, the INHIBITION was 48.8%.

In the case of `CCc1csc(C2CCCN(C(=O)c3ccnc(N(C)C)c3)C2)n1` (stereo not drawn), the INHIBITION was found to be 27.6%.

As to `CC(C)c1cc(NCC(O)c2ccncc2)n2nccc2n1` (stereo not drawn), the INHIBITION is listed as 0.897%.

In the case of `Nc1cc2c(nn1)CCN(C(=O)CCCC1CCCCC1)C2`, the INHIBITION is listed as 70.8%.

Turning to `O=C(NC1CC1)[C@@H]1CCO[C@@H]2CCN(C3CCOCC3)C[C@H]21`, the INHIBITION worked out at -48.2%.

On to `CC(C)c1nnc(NC(=O)Cc2csc(-c3nnc[nH]3)n2)s1`, for which the INHIBITION was found to be 76.7%.

For the compound `CCO[C@@H]1CO[C@@]2(CCCN(Cc3scnc3C)C2)C1`, the INHIBITION is recorded as 5.14%.

As for `Fc1ccc(OCCNC2CCN(Cc3ccccn3)CC2)c(F)c1`, the INHIBITION stood at 53.6%.

`CN(C)C(=O)CC1CC2(CCN(Cc3ccoc3)CC2)c2ccccc21` (stereo not drawn): the INHIBITION turned out to be -6.23%.

With `CSC1=Nc2c(cnn2-c2ccc(C)cc2)C2=NCCCN12`, the INHIBITION turned out to be 69.8%.

In the case of `COc1cc(C(=O)O)cc(I)c1OCC(=O)NCCc1ccccc1`, the INHIBITION was 25.5%.

Regarding `COc1cccc2c1ccn2CCNC(=O)CCNc1ncccn1`, the INHIBITION is reported as 38.5%.

As to `NC(=O)C1CCCN(c2ccc(CNC(=O)c3cc[nH]n3)cc2)C1` (stereo not drawn), the INHIBITION was -25.8%.

For `CC(C)n1cnnc1CNC(=O)c1cnc2ccccc2n1`, the INHIBITION worked out at -4.73%.

For `CN(Cc1ncnn1C)C(=O)Nc1ccc(OC(F)F)cc1`, the INHIBITION was 21.2%.

`Cc1nc(N2CCCC2)nc2c1CCN(C(=O)C1CCC1)CC2`: the INHIBITION turned out to be -21.1%.

As for `CC(C)C(=O)N1CCC(n2nc(-c3ccco3)ccc2=O)CC1`, the INHIBITION amounted to 61.7%.

On to `COCCN1CCN(Cc2cnc(C(C)C)nc2)CC1`, for which the INHIBITION stood at 53.2%.

As to `CC(C)c1nc(C2CCCN2Cc2ccccc2C#N)no1` (stereo not drawn), the INHIBITION is recorded as 22.5%.

For `COc1ncccc1CNC(=O)c1c(C)oc(C)c1C`, the INHIBITION is reported as 5.1%.

Consider `Cn1cnc2c(N3CCOCC3)nc(C3CCNCC3)cc21`, for which the INHIBITION is -76.7%.

For `Cc1n[nH]cc1CNC(=O)[C@H]1CCCCN1C(=O)OC(C)(C)C`, the INHIBITION was 34.1%.

For the compound `CCCc1cc(N2CCC(NCC3(O)CCCCC3)CC2)nc(C)n1`, the INHIBITION came out at 6.69%.

As to `CCC(=O)c1ccccc1NN1c2ccccc2C(=O)C1(C)OC` (stereo not drawn), the INHIBITION is on record as 17.6%.

For `COc1cc(N2C[C@H]3CN(C(=O)c4cccnc4)C[C@H]3C2)ncn1`, the INHIBITION was 0.164%.

Take `CCOCC(=O)N1Cc2nccn2CC(CN(C)C)C1` (stereo not drawn): the INHIBITION was found to be -7.7%.

On to `Cn1cnc2c1C(COCc1cccnc1)N(Cc1nccs1)CC2` (stereo not drawn), for which the INHIBITION is 20.1%.

For the compound `CCn1nc(C)c2ncnc(N3CCCC(C)C3)c21` (stereo not drawn), the INHIBITION is given as 26.9%.

On to `CN1[C@H](Cn2cncn2)C[C@@H]2CN(Cc3cccc(C#N)c3)CC[C@@H]21`, for which the INHIBITION was found to be 20.1%.

For the compound `CN1CCN(C(=O)CCc2ccccc2)Cc2cccnc21`, the INHIBITION is on record as -54.5%.

With `Nc1nccc(C2CCCN(CC3CC3)C2)n1` (stereo not drawn), the INHIBITION is recorded as 23%.
